# Pf growth 48h: Primary qHTS for delayed death inhibitors of the malarial parasite plastid, 48 hour incubation; AID 504832, 2011; 310,000 compounds, 5.9% hits; Potency, µM (doses to about 28.7 µM), without a hit: at the highest dose activity change, negative = inhibition, usual class: inhibitors; P. falciparum luciferase growth in erythrocytes, 48 h; note: potency is the fitted concentration of half-maximal effect; % is set by controls: 0 for no effect and ±100 for the full control effect
#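 Parasite viability was followed by luminescence of a genomically integrated firefly luciferase. Cultures held 0.1% parasitemia at 2% hematocrit (final), incubated under 5% CO2 at 37 C.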
# Shiga inhibitor: A qHTS for Small Molecule Inhibitors of Shiga Toxin. Vero cells, Shiga toxin protein synthesis inhibition reporter. inhibition, % at 38.7 µM. 290,000 compounds, 9.2% hits; in the data active = inhibition mostly above about 28%, no sharp cut-off; inactive = mostly below about 43%; note: 0% is about no effect
# Pf growth 96h: Primary qHTS for delayed death inhibitors of the malarial parasite plastid, 96 hour incubation; P. falciparum luciferase reporter growth, 96 h; Potency, µM (highest dose often 28.7 µM), without a hit: at the highest dose activity change, negative = inhibition, hits mostly inhibitors; 320,000 compounds, 6.9% hits; note: potency is the fitted concentration of half-maximal effect; % is set by controls: 0 for no effect and ±100 for the full control effect
#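 Readout is luminescence from an integrated firefly luciferase in P. falciparum. Red cells, 2% hematocrit and 0.05% parasitemia final, were cultured with compound through two parasite generations (96 hours) at 37 C, 5% CO2.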
# LmPK inh: qHTS Assay for Inhibitors of Leishmania Mexicana Pyruvate Kinase (LmPK); purified LmPK, Kinase-Glo ATP luminescence, 1 h; Potency, µM (highest dose often 57.5 µM), for inactives: top-dose activity change, negative = inhibition, hits mostly inhibitors; 290,000 compounds, 0.37% hits; AID 1721, 2009; note: potency is the fitted concentration of half-maximal effect; % is set by controls: 0 for no effect and ±100 for the full control effect
# Target sequence (Q27686 whole entry, looked up): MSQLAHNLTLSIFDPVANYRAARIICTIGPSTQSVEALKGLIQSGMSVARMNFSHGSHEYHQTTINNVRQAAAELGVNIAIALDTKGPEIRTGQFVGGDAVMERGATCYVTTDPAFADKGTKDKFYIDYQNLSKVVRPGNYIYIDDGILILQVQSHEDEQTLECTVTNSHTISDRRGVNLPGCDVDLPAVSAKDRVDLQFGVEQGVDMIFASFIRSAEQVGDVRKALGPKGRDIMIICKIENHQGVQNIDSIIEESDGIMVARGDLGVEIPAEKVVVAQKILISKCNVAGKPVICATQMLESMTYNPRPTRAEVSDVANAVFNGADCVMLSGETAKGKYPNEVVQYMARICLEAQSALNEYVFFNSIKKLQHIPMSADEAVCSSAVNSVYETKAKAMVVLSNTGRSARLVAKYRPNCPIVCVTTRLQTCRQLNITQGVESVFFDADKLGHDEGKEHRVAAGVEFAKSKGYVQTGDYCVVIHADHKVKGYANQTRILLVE
#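 Purified LmPK (0.1 nM) with 0.5 mM PEP and 0.1 mM ADP in imidazole buffer pH 7.2 with MgCl2/KCl, 1 h at room temperature. ATP formed was read by luciferase luminescence and normalized to no-enzyme and uninhibited controls.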
# CHX counter: Cycloheximide Counterscreen for Small Molecule Inhibitors of Shiga Toxin; cell reporter, cycloheximide protein synthesis inhibition counterscreen; max response, %; 300,000 compounds, 12% hits; in the data active = max response mostly above about 13%, no sharp cut-off; inactive = mostly below about 14%; note: read at 38.3 µM for the half of the compounds with a filed dose; 0% is about no effect
# * marks the source's active call; other numbers are inactive results; ? = inconclusive; nt = no result given. Only some compounds are listed: those with a hit (about 22% of all), similar ones and a draw of the others. Unless noted, calls come from the whole dose curve; as a rule, active = well fitted inhibition curve with a large enough effect; inconclusive = small, poorly fitted or top-dose-only effect, or another doubt; inactive = no such curve, though single readings can be large or run the other way.
SMILES,Pf growth 48h,Shiga inhibitor,Pf growth 96h,LmPK inh,CHX counter
Cc1ccc(NS(=O)(=O)c2cccs2)c(C)c1,10.1%,-5.7,?,0.5%,-1.1
O=C1C2C3C=CC(C4CC34)C2C(=O)N1c1cccc2ccccc12 (centres undefined),19.0%,17.7,?,-1.8%,13.3
CCc1ccc(-c2csc(NC(=O)COC(=O)CCc3nc4ccccc4s3)n2)cc1,175.7%,53.3*,434.5%,2.5%,47.9*
O=C1CCCC(=O)C1CS(=O)(=O)c1ccccc1,0.0%,-8.2,-9.8%,6.7%,0.8
O=C1C=C(c2ccc3[nH]ccc3c2)C[C@@H](c2ccc(Cl)cc2)C1,2.62µM*,nt,4.65µM*,nt,nt
Clc1c(-c2ccccc2)nc2ccccn12,126.6%,36.5,16.4%,-6.9%,20.6*
O=c1c(-c2ccc(Br)cc2)coc2c(CN3CCOCC3)c(O)ccc12,2.62µM*,35.2*,?,2.1%,22.4*
CCOc1ccccc1NCc1cc(=O)oc2cc(C)ccc12,?,-13.0,-14.2%,-0.5%,11.0
COc1ccc(NS(=O)(=O)c2cc(NC(=O)c3ccc(C)o3)ccc2N2CCCCC2)cc1,9.28µM*,-7.2,?,-0.8%,-2.3
Cc1cccc(NC(=O)c2ccc(S(=O)(=O)N3CCCCC3)cc2)c1,-11.1%,0.8,?,-6.9%,0.9
O=c1c(-c2ccc(F)cc2)coc2cc(O)ccc12,195.1%,113.6*,59.6%,?,31.7*
CCC(c1nnnn1C1CCCC1)N1CCN(Cc2ccccc2)CC1 (centres undefined),?,-6.6,?,2.0%,-1.7
COC(=O)c1ccc(-c2ccc(F)cc2)nc1C,218.4%,72.7*,98.2%,-12.6%,112.3*
CC1Cc2nc(SCC(=O)NCC3CCCO3)n(Cc3ccccc3)c(=O)c2S1 (centres undefined),14.7µM*,9.3,32.9%,0.4%,13.0
CCOc1ccc(NC(=S)NC(=O)c2ccco2)cc1,52.5%,85.3*,110.8%,-7.4%,62.4*
CCC12CN(S(=O)(=O)c3ccc(C)cc3)CC(CC)(CN(S(=O)(=O)c3ccc(C)cc3)C1)C2=O,nt,14.9,2.33µM*,0.5%,-2.7
COCCNC(=O)COc1ccc(C)cc1C,nt,36.5,45.0%,3.5%,11.8
COc1ccc(-n2nc(C(=O)NCC(=O)NCC3COc4ccccc4O3)c3ccccc3c2=O)cc1 (centres undefined),?,19.2,30.8%,-0.2%,-1.6
COc1ccc(S(=O)(=O)N2CCC(C(=O)N[C@@H](C)C(=O)NC3CC3)CC2)cc1,-5.5%,-3.5,3.1%,1.2%,-4.3
O=C(NCC(O)c1ccccc1)Nc1cccs1 (centres undefined),37.5%,69.9,56.4%,2.0%,23.7*
O=C(O)C1OC2OC3(CCCCC3)OC2C2OC3(CCCCC3)OC12 (centres undefined),13.0%,-12.3,1.47µM*,3.4%,-2.0
O=C(Nc1ccc(S(=O)(=O)NCc2ccco2)cc1)c1ccc(F)cc1,?,46.0*,-12.6%,-0.2%,28.0*
COC(=O)c1ccccc1NC(=O)C1CCN(C(=O)c2ccc(OC)cc2)CC1,0.2%,-20.4,11.7µM*,3.2%,-2.8
O=C(O)CNC(=O)/C=C/c1c(Cl)cccc1Cl,?,22.4,7.6%,-8.2%,9.9
COc1ccc(NC(=O)CCN2C(=O)C3CC=C(Cl)CC3C2=O)cc1 (centres undefined),14.0%,11.9,17.7%,1.7%,-0.9
SMILES,Pf growth 48h,Shiga inhibitor,Pf growth 96h,LmPK inh,CHX counter
Cn1c(-c2ccc3c(c2)OCO3)cnc1NCc1cccc(Cl)c1,?,21.4,?,0.7%,12.9
COc1cccc(CNc2nc3nc(C)c(Cl)c(C)n3n2)c1,76.4%,47.6*,22.8%,-3.4%,34.7*
Cc1nn(Cc2n[nH]c(=S)n2Cc2ccccc2)c(C)c1Cl,0.5%,-7.1,3.1%,-14.8%,-2.0
CN1CCN(C(=O)c2ccc(Cl)cc2)CC1,-3.5%,nt,2.62µM*,-1.7%,-3.0
O=CN1CCN(C(=O)c2cc3cc(Cl)ccc3[nH]2)CC1,-10.7%,nt,0.0%,6.1%,-0.8
COc1ccccc1/C=C1\SC(=S)N(CCC(=O)Nc2nnc(C)s2)C1=O,45.0%,2.2,?,-1.5%,0.6
CCOC(=O)C1(CCc2ccccc2)CCN(C(=O)c2cnc(C)cn2)CC1,-18.5%,83.2*,22.9%,2.9%,28.6*
Cc1ccc(CNC(=O)C2CC(c3ccccc3[N+](=O)[O-])=NO2)cc1 (centres undefined),7.0%,-2.3,47.8%,-0.5%,13.2*
COc1ccc(CC(=O)NC(C)(C)C)cc1S(=O)(=O)N1CCOCC1,nt,-13.4,26.3%,-1.7%,5.6
CCCCCNc1nc(-c2ccccc2)cs1,-5.7%,80.1*,nt,-15.4%,41.6*
COc1ccc(C2=NOC(C(=O)NC3CCCCC3)C2)cc1OC (centres undefined),2.4%,6.4,1.7%,3.5%,-1.3
COc1ccc(C(c2nnnn2CCc2ccccc2)N2CCN(C3CCCC3)CC2)cc1OC (centres undefined),-18.9%,-19.2,0.586µM*,-9.7%,-15.3
COc1ccccc1NC(=O)c1cccnc1,23.2%,-4.9,-0.9%,-5.2%,-1.1
Cc1nc2cc(CO)ccc2n1C,6.9%,-7.3,9.28µM*,-4.3%,-2.8
Cc1ccc(N2C(=O)CC(N3CCc4ccccc43)C2=O)cc1Cl (centres undefined),27.3%,-18.0,?,1.4%,12.2
CCN(CC)CC#CC(O)(c1ccccc1)c1ccccc1,131.3%,-11.3,19.0%,-4.8%,-2.2
Cc1ccc([N+](=O)[O-])cc1NC(=O)CSc1n[nH]c(-c2cccnc2)n1,2.1%,-7.9,?,-1.6%,-4.0
CCOc1ccc(C(=O)NCc2ccncc2)cc1,6.5%,-5.5,4.15µM*,-2.9%,-2.6
O=C(O)c1ccc(N2CC3CC(C2)c2cccc(=O)n2C3)c(NS(=O)(=O)c2cccc(C(F)(F)F)c2)c1 (centres undefined),-37.7%,-6.7,-20.6%,-3.7%,-2.0
O=C(Nc1nccs1)c1ccc2nccnc2c1,91.9%,44.7*,-63.7%,-1.1%,23.5*
Oc1c(CN2CCCCC2)cc(COCc2ccccc2)c2cccnc12,1.85µM*,33.6,2.08µM*,6.2%,16.9*
CCc1ccc(NS(=O)(=O)c2cccc3nonc23)cc1,-7.5%,-3.2,0.7%,-2.6%,6.0
O=C(Nc1ccc2c(c1)OCO2)c1cc(-c2ccccc2Cl)on1,182.1%,89.5*,?,-2.5%,23.9*
Cn1c(-c2ccccc2)c(C(=O)CCl)c2ccccc21,?,-10.0,-26.6%,3.3%,11.6
